The text below walks through data of PubChem BioAssay (NCATS).

Test [1] can be described thus: qHTS drug screen for cell cycle checkpoint inhibitors in PARPi-resistant BRCA-mutant ovarian cancer cell lines. (AID 1963452; calls by dose curve). As to conditions: PEO1/OlaR viability, CellTiter-Glo luminescence, 96 h, stronger effect = lower value. Put shortly:
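PEO1, PEO4 and PEO1/OlaR ovarian cancer cells, 600 per well, exposed 96 h at 37C to a dilution series. Viability read by CellTiter-Glo luminescence, normalized to DMSO and empty wells; activity summarized as Z-AUC.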
A general note: Quantitative high-throughput screening tests each substance at several concentrations.

A short description of test [2]: qHTS for identification of novel therapeutic agents for treatment of microphthalmiaassociated transcription factor (MiT) renal cell carcinoma (RCC) (AID 1963991). To be noted: CellTiter-Glo, 48 h, stronger effect = lower value. An outline of the steps: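 Viability of three TFE3-fusion renal carcinoma lines measured by CellTiter-Glo after 48 h treatment with each of 1912 compounds at 11 concentrations. Responses scaled between DMSO (100%) and empty wells (0%) before curve fitting.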

Test [3] can be described thus: qHTS profiling for inhibitors of Plasmodium falciparum proliferation (AID 504749).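 For activity, negative = inhibition: 0% = DMSO vehicle and full inhibition = artemisinin control.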 Note: nearly all actives have a fitted effect of over 60% in size. Note: potency is the fitted concentration of half-maximal effect. As to conditions: P. falciparum in erythrocytes, SYBR Green DNA, 72 h. An outline of the steps: (§1)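 Quantitative HTS: compounds pinned into medium, infected erythrocytes added (0.3% parasitemia, 2.5% hematocrit), 72 h culture at 37 C under 5% CO2. Saponin/Triton lysis with SYBR Green I, overnight RT, then fluorescence read.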

Another test has as its system 3D7. Described as above. As to conditions: P. falciparum in erythrocytes, SYBR Green DNA, 72 h; series mostly up to 28.7 µM. An outline of the steps: as §1
Another test relates to 7G8. The description is as above. To be noted: P. falciparum in erythrocytes, SYBR Green DNA, 72 h; series mostly up to 28.7 µM. Put shortly:
as §1

In the next test the test system is AA1029. Described as above. As to conditions: P. falciparum in erythrocytes, SYBR Green DNA, 72 h; series mostly up to 28.7 µM. An outline of the steps: as §1
The test system of the next test is AS120. The test is described as above. To be noted: P. falciparum in erythrocytes, SYBR Green DNA, 72 h; series mostly up to 28.7 µM. An outline of the steps:
as §1

The subject of another test is ATS189. The test is described as above. To be noted: P. falciparum in erythrocytes, SYBR Green DNA, 72 h; series mostly up to 28.7 µM. Put shortly:
as §1

The next test deals with ATS95. The description is as above. To be noted: P. falciparum in erythrocytes, SYBR Green DNA, 72 h; series mostly up to 28.7 µM. An outline of the steps:
as §1

For another test, the system named is C2A. The test is described as above. As to conditions: P. falciparum in erythrocytes, SYBR Green DNA, 72 h; series mostly up to 28.7 µM. Put shortly: as §1
A further test has as its system CP185. The test is described as above. To be noted: P. falciparum in erythrocytes, SYBR Green DNA, 72 h; series mostly up to 28.7 µM. An outline of the steps: as §1
Another test concerns CP191. Described as above. To be noted: P. falciparum in erythrocytes, SYBR Green DNA, 72 h; series mostly up to 28.7 µM. An outline of the steps: as §1
Another test deals with CP192. The description is as above. As to conditions: P. falciparum in erythrocytes, SYBR Green DNA, 72 h; series mostly up to 28.7 µM. Put shortly:
as §1

For the next test, the system named is CP194. Described as above. To be noted: P. falciparum in erythrocytes, SYBR Green DNA, 72 h; series mostly up to 28.7 µM. Put shortly: as §1
Another test relates to CP201. Described as above. As to conditions: P. falciparum in erythrocytes, SYBR Green DNA, 72 h; series mostly up to 28.7 µM. An outline of the steps: as §1
Where [4] appears, read: measured here: PEO1 parental Z-AUC.
Where [5] appears, read: TFE3-RCC UOK109 viability, measured here: UOK109 Z-AUC.
The mark [6] stands for this setting: TFE3-RCC viability, measured here: UOK124 Z-AUC.
Setting [7] is: TFE3-RCC viability, measured here: UOK145 Z-AUC.
Where [8] appears, read: at 28.7 µM (top of the series), parasite line A.
[9] abbreviates: at 28.7 µM (top of the series), parasite line B.

Results filed as inconclusive are left out. Activity calls are given as the source filed them. Unless noted, calls come from the whole dose curve; as a rule, active = well fitted inhibition curve with a large enough effect; inconclusive = small, poorly fitted or top-dose-only effect; inactive = flat fitted curve, though single readings scatter.

Take `OCCn1cc(-c2cnc3nnn(Cc4ccc5ncccc5c4)c3n2)cn1`: the Z-AUC in test [1] is -0.182 (inactive); in test [1] (setting [4]) it was 0.0266; in test [1] (measured here: PEO4 Z-AUC), 0.506. Moreover, the z-score in test [2] (setting [5]) was 0.421; in test [2] (setting [6]), 0.338; in test [2] (setting [7]), 0.859.

On to `O=C(O)CCc1ccc(NCc2cccc(Oc3ccccc3)c2)cc1`, for which the Z-AUC in [1] was 1.62 (inactive); in [1] (setting [4]), 1.54; in test [1] (measured here: PEO4 Z-AUC), 1.47. Also, the z-score is 0.226 in test [2] (setting [5]), 0.797 in [2] (setting [6]) and 0.0253 in test [2] (setting [7]).

In the case of `CC(C)(C)NCC(O)c1ccc(O)c(CO)c1` (configuration not stated), the Z-AUC in test [1] was 0.197 (inactive); in [1] (setting [4]) it was 0.915; in [1] (measured here: PEO4 Z-AUC), 0.881. Further, the figures for the z-score in test [2] (setting [5]), in test [2] (setting [6]) and in test [2] (setting [7]) were 0.712, 0.591 and 2.94, respectively.

As to `Cc1[nH]c(=O)c(C#N)cc1-c1ccc2nccn2c1`, the Z-AUC in test [1] is -0.546 (inactive); in [1] (setting [4]) it was -0.575; in test [1] (measured here: PEO4 Z-AUC) it was -0.131. Also, the activity, negative = inhibition in [3] (setting [8]) was 5.44% (inactive); in test [3] (setting [9]) it was 15.3% (inactive). Moreover, the Potency result in the test with 3D7, with 7G8, with AA1029, in the test with AS120, with ATS189 and with ATS95 was “inactive” throughout. Moreover, the Potency result in the test with C2A, in the test on CP185, in the test on CP191, in the test on CP192 and in the test on CP194 was “inactive” each time. The compound was called inactive in the test on CP201.

Turning to `NC[C@H](O)c1ccc(O)c(O)c1`, the Z-AUC was -0.408 (inactive) in test [1], -0.854 in test [1] (setting [4]) and -0.505 in [1] (measured here: PEO4 Z-AUC). Also, the figures for the z-score in test [2] (setting [5]), in [2] (setting [6]) and in test [2] (setting [7]) were 0.441, 0.472 and 0.785, respectively. Further, the activity, negative = inhibition is 5.08% (inactive) in [3] (setting [8]) and 9.63% (inactive) in [3] (setting [9]). Also, the Potency result in the test with 3D7, in the test with 7G8, in the test on AA1029, with AS120, with ATS189 and in the test with ATS95 was “inactive” in each case. In addition, the Potency result in the test with C2A, with CP185, in the test on CP191 and in the test with CP194 was “inactive” each time. Further, the compound was classed as inactive in the test with CP201.

With `O=C(C1CC1)N1CC[C@@H](Cn2c(-c3ccc(-c4ccc5occc5c4)cc3)nc3cnccc32)C1`, the Z-AUC in [1] is 0.419 (inactive); in [1] (setting [4]), 0.824; in [1] (measured here: PEO4 Z-AUC), 0.902. Besides, the z-score in [2] (setting [5]) is 0.57; in test [2] (setting [6]), 0.377; in test [2] (setting [7]), 0.609.

Consider `C1COC(NC(C2CC2)C2CC2)=N1`, for which the Z-AUC in test [1] is -0.361 (inactive); in test [1] (setting [4]) it was -0.558; in test [1] (measured here: PEO4 Z-AUC), -0.616. Also, the z-score worked out at 0.422 in test [2] (setting [5]), 0.218 in [2] (setting [6]) and 0.0437 in test [2] (setting [7]). Moreover, the figures for the Potency (in test [3] (parasite line A); in the test with 7G8; with AS120) were 7.94 µM (active), 12.6 µM (active) and 12.6 µM (active), respectively. Further, the Potency result in the test with 3D7, in the test with ATS189, with CP185 and in the test with CP192 was “inactive” each time. For the same compound, the compound was classed as inactive in the test on CP201.

For `CCCCNc1cc(C(=O)O)cc(S(N)(=O)=O)c1Oc1ccccc1`, the Z-AUC in test [1] is -0.665 (inactive); in test [1] (setting [4]), 0.995; in [1] (measured here: PEO4 Z-AUC), 0.519. For the same compound, the activity, negative = inhibition in test [3] (at 12.8 µM (top of the series), parasite line A) was -5.15% (inactive); in test [3] (at 12.8 µM (top of the series), parasite line B), 8.34% (inactive). Besides, the Potency entry in the test on 3D7, with 7G8, with AA1029, with AS120, in the test with ATS189 and with ATS95 was “inactive” throughout. The Potency result with C2A, with CP185, in the test on CP191, in the test on CP192 and with CP194 was “inactive” each time. The outcome in the test with CP201 was inactive.

With `CC(=O)Oc1ccccc1C(=O)O`, the Z-AUC in test [1] was 0.925 (inactive); in test [1] (setting [4]) it was 0.885; in test [1] (measured here: PEO4 Z-AUC) it was 1.16. For the same compound, the activity, negative = inhibition in [3] (setting [8]) is 3.3% (inactive); in test [3] (setting [9]), 6.15% (inactive). Besides, the Potency entry in the test with 3D7, in the test with 7G8, in the test with AA1029, with AS120, in the test with ATS189 and with ATS95 was “inactive” throughout. Besides, the Potency entry in the test with C2A, in the test with CP185, with CP191, with CP192 and in the test on CP194 was “inactive” throughout. The compound was classed as inactive in the test with CP201.

With `O=C1CCC(N2C(=O)c3ccccc3C2=O)C(=O)N1` (configuration not stated), the Z-AUC in [1] was 0.908 (inactive); in test [1] (setting [4]), 0.614; in test [1] (measured here: PEO4 Z-AUC), 0.388. Besides, the z-score in test [2] (setting [5]) was 0.392; in test [2] (setting [6]), -0.79; in test [2] (setting [7]), 0.456. Moreover, the activity, negative = inhibition in [3] (setting [8]) was 3.13% (inactive). The Potency entry in the test with 3D7, in the test on 7G8, in the test on AA1029, with AS120, with ATS189 and in the test on ATS95 was “inactive” each time. The Potency entry in the test with C2A, with CP185, in the test with CP191, in the test with CP192 and in the test on CP194 was “inactive” in each case. In addition, the compound was classed as inactive with CP201.
